In PubChem BioAssay (NCI):
The panel holds about 83,000 compounds, 20% with a hit somewhere; the sample as a whole holds those more often.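 Growth was measured after 48 h exposure to one concentration of compound in 96-well plates. Values under 10 count as active.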 Activity calls are given as the source filed them.

Assays:
Assay in all cases: NCI-60 one-dose screen, 48 h (100 = growth as untreated, 0 = no growth, -100 = all killed)
Conditions in all cases: 10 µM
K-562 leukemia = tested on: K-562 leukemia
MALME-3M melanoma = tested on: MALME-3M melanoma
MDA-MB-231 breast = tested on: MDA-MB-231 breast
RXF 393 renal = tested on: RXF 393 renal
SF-268 CNS = tested on: SF-268 CNS
SF-295 CNS = tested on: SF-295 CNS
SF-539 CNS = tested on: SF-539 CNS
UACC-257 melanoma = tested on: UACC-257 melanoma
M14 melanoma = tested on: M14 melanoma
HCT-15 colon = tested on: HCT-15 colon

Measured: growth

C#Cc1ccc(-n2c(/C=C/c3cc(OC)cc(OC)c3)nc3ncccc3c2=O)cc1
inactive: K-562 leukemia 75.3% | MALME-3M melanoma 83.2% | MDA-MB-231 breast 53.5% | RXF 393 renal 64.8% | SF-268 CNS 65.3% | SF-295 CNS 75.7% | SF-539 CNS 87.8% | UACC-257 melanoma 66.3% | M14 melanoma 81.2% | HCT-15 colon 82.8%

CCOC(=O)N1C=CC2C=CC1C1C=CC=CC2N1C(=O)OCC (stereo not given)
inactive: K-562 leukemia 47.8% | MALME-3M melanoma 94.8% | MDA-MB-231 breast 87% | RXF 393 renal 86.8% | SF-268 CNS 101% | SF-295 CNS 116% | SF-539 CNS 81.2% | UACC-257 melanoma 87.7% | M14 melanoma 89.5% | HCT-15 colon 86.2%

COc1ccc(Cl)cc1C(=O)Nc1nc2ccc(Cl)cc2s1
inactive: K-562 leukemia 86.8% | MALME-3M melanoma 83.3% | MDA-MB-231 breast 70.9% | RXF 393 renal 95% | SF-268 CNS 83.2% | SF-295 CNS 170% | SF-539 CNS 86.4% | UACC-257 melanoma 102% | M14 melanoma 95.1% | HCT-15 colon 86.5%

C#Cc1ccc(-n2c(/C=C/c3ccc(O)cc3)nc3ncccc3c2=O)cc1
active: RXF 393 renal -7.96%
inactive: K-562 leukemia 25% | MALME-3M melanoma 39.1% | MDA-MB-231 breast 85.2% | SF-268 CNS 53.8% | SF-295 CNS 31.8% | SF-539 CNS 31.7% | UACC-257 melanoma 36.5% | M14 melanoma 43.1% | HCT-15 colon 53.6%

O=C(c1cccs1)c1ccccc1Cc1ccccc1
inactive: K-562 leukemia 98.2% | MALME-3M melanoma 110% | MDA-MB-231 breast 88.6% | RXF 393 renal 99.5% | SF-268 CNS 115% | SF-295 CNS 98.3% | SF-539 CNS 112% | UACC-257 melanoma 92.8% | M14 melanoma 118% | HCT-15 colon 103%

Cc1cc(=O)[nH]c(N/N=C/c2ccccc2O)n1
inactive: K-562 leukemia 59.9% | MALME-3M melanoma 35.1% | MDA-MB-231 breast 76.6% | RXF 393 renal 90% | SF-268 CNS 39.1% | SF-295 CNS 43.2% | SF-539 CNS 96.8% | UACC-257 melanoma 88% | M14 melanoma 29.9% | HCT-15 colon 40.7%

Cc1cccc(NC2=C(C#N)C(=O)NC3(CCCC3)S2)c1
inactive: K-562 leukemia 95.3% | MALME-3M melanoma 104% | MDA-MB-231 breast 110% | RXF 393 renal 102% | SF-268 CNS 103% | SF-295 CNS 108% | SF-539 CNS 91.5% | M14 melanoma 105% | HCT-15 colon 95.8%
active: UACC-257 melanoma -4.62%

COc1ccc(C2=NN(C(=O)c3ccc(S(C)(=O)=O)cc3)C(c3ccc(OC)c(OC)c3)C2)c(OC)c1 (stereo not given)
inactive: K-562 leukemia 77.2% | MALME-3M melanoma 113% | MDA-MB-231 breast 95.2% | RXF 393 renal 105% | SF-268 CNS 89% | SF-295 CNS 98.7% | SF-539 CNS 102% | UACC-257 melanoma 92.2% | M14 melanoma 103% | HCT-15 colon 99.4%

O=C1NC(=O)N(Cc2ccccc2)CC1Br (stereo not given)
inactive: K-562 leukemia 37.4% | MALME-3M melanoma 77.8% | MDA-MB-231 breast 89.3% | RXF 393 renal 68% | SF-268 CNS 80.2% | SF-295 CNS 136% | SF-539 CNS 86.5% | UACC-257 melanoma 82.1% | M14 melanoma 11.4% | HCT-15 colon 45.2%

c1ccc(CNc2ncnc3scc(-c4cccs4)c23)nc1
inactive: K-562 leukemia 42.7% | MALME-3M melanoma 89.5% | MDA-MB-231 breast 59.9% | RXF 393 renal 73.6% | SF-268 CNS 79.7% | SF-295 CNS 41.2% | SF-539 CNS 72.7% | UACC-257 melanoma 46.1% | M14 melanoma 70.7% | HCT-15 colon 76%

CCN(CC)CCNC(=O)c1ccc(NC(C)=O)cc1
inactive: K-562 leukemia 99.2% | MALME-3M melanoma 103% | MDA-MB-231 breast 91.8% | RXF 393 renal 109% | SF-268 CNS 109% | SF-295 CNS 104% | SF-539 CNS 107% | UACC-257 melanoma 117% | M14 melanoma 109% | HCT-15 colon 101%
